Experimental data taken from publication PMC4336329 (PLoS ONE, 2015).
Among all 310,000 compounds or so, about 14,000 (4.5%) showed an effect of 50% or more. Effects have a minus sign here. The sample as a whole holds a higher share of strong results than the screen did.

Molecular target: human ether-à-go-go-related gene (hERG) potassium channel (human, UniProt Q12809)
Assay: primary screen, population patch clamp on CHO cells stably expressing hERG; higher = less effect of the substance
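Note: peak tail current of the secondary pulse compared with the same well before compound.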

Chain of human ether-à-go-go-related gene (hERG) potassium channel (Q12809 whole entry, looked up): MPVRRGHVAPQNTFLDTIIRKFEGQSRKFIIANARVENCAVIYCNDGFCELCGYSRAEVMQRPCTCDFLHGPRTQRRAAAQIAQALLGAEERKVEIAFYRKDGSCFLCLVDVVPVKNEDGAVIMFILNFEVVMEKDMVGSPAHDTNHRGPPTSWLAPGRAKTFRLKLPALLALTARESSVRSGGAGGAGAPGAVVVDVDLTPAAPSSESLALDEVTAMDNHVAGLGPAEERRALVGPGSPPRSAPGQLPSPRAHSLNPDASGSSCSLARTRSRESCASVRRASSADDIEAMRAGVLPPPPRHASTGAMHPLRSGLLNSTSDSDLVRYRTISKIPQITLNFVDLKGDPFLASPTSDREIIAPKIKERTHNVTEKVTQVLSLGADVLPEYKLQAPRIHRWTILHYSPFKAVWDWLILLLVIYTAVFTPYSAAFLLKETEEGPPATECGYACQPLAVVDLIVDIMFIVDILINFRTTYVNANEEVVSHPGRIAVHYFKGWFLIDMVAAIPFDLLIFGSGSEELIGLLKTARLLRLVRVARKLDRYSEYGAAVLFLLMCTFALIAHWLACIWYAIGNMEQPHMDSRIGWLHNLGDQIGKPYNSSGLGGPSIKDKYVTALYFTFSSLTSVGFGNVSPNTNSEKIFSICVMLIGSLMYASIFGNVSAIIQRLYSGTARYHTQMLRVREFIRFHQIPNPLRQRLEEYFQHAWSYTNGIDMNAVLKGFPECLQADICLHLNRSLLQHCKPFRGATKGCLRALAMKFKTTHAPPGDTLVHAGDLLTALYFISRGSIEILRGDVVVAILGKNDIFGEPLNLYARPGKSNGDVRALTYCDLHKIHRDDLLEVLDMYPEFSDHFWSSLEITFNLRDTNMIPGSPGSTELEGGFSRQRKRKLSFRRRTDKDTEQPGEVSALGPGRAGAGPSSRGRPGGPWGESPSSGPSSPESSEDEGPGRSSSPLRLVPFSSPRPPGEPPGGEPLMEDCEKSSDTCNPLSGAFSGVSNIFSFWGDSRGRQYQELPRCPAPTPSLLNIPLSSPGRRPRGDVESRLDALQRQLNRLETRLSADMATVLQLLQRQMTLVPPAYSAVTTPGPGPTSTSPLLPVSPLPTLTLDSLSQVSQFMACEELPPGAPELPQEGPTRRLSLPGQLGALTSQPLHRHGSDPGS

Structure (SMILES) | hERG current change (%, negative = inhibition) at 10uM [%]
CN1CCN(c2ncnc3c2cnn3C)CC1 | 19.5
Cc1ccc2sc(N(CCCN(C)C)C(=O)c3ccc(S(=O)(=O)N4CCOCC4)cc3)nc2c1C.Cl | -35.9
CN(C)C(=S)Nc1ccc2ccccc2c1 | 11.2
COc1ccccc1C1NC(=O)NC(C)=C1C(=O)OC1CCCCC1 (stereo not shown) | 6.66
CCCc1cc(=O)oc2cc(C)cc(OCC(=O)Nc3ccccn3)c12 | 13.2
CCN(CC)C(=S)SCC(=O)Nc1ccc(S(N)(=O)=O)cc1 | 3.17
Cc1ccc(C(=O)N2CCc3ccccc32)cc1NC(=O)c1ccco1 | -68.1
O=c1c2cc(Cl)ccc2nc(-c2ccccc2Cl)n1O | 16.4
Cn1c(CC(=O)Nc2ccccc2)nnc1SCCOc1ccccc1 | 2.08
CCOc1ccc(Nc2nc(N)nc(CN3CCN(c4ccccc4F)CC3)n2)cc1 | -80.8
Cc1cc(/C=C(\C#N)C(=O)Nc2ccccc2)c(C)n1-c1cccnc1 | 8.27
Cl.N=c1sccn1CC(=O)Nc1ccc(SC(F)F)cc1 | -62.1
CCOc1ccc(NS(=O)(=O)c2ccc(C(=O)N3CCCCC3)cc2)cc1 | -9.46
CCOc1ccc(OCCOc2cccc(C(F)(F)F)c2)cc1 | 9.77
CCCOC(=O)c1ccc(NC(=O)CC(C)(C)C)cc1 | -11.1
O=C(c1ccco1)N1CCN(Cc2c(Cl)cccc2Cl)CC1 | -8.42
CCOC(=O)C(CCCCCOc1ccc([N+](=O)[O-])cc1)C(=O)OCC | -50.4
CSc1scc2c1-c1nc(SCC(=O)C(C)(C)C)ncc1CC2 | 11
CCCN1C2=NCCN2c2ccccc21.Cl | -9.75
CC1(C)Cc2c(cnn2-c2ccc(F)cc2)C(NC(=O)C2=NNC(=O)CC2)C1 (stereo not shown) | -68.4
CCCCN(CCCNC(=O)c1ccc(CS(=O)(=O)c2c(Cl)cccc2Cl)o1)Cc1ccccc1 | -66.1

Structure (SMILES) | hERG current change (%, negative = inhibition) at 10uM [%]
Cc1ncoc1C(=O)NC1CC(C)(C)Cc2c1cnn2-c1ccc(F)cc1 (stereo not shown) | -20.7
CN(CC(=O)Nc1ccccc1Br)C(=O)CNC(=O)c1ccc(Oc2ccccc2)cc1 | -17.8
CCOC(=O)N1CCN(CC(O)COC2CC(C)CCC2C(C)C)CC1.Cl (stereo not shown) | -33.1
O=c1c2ccccc2ncn1-c1ccc(Cl)c(Cl)c1 | -1.01
Clc1nccnc1N/N=C/c1ccc(Br)cc1 | -50.3
CC(C)CCNC(=O)C1CCN(C(=O)N(C)C)CC1 | 14.5
O=C(Nc1ccc2ccccc2c1)c1ccc(NS(=O)(=O)c2ccc(Br)s2)cc1 | 12
Nn1c(SCc2cccc(F)c2)nnc1-c1cccnc1 | 9.33
CN1CCN(c2nc3c(c(=O)[nH]c(=O)n3C)n2Cc2cccc(Br)c2)CC1 | -53.5
OC1(CNCc2cn[nH]c2-c2cc3ccccc3o2)CCCCC1 | -28.7
COc1ccc(CCNC(=O)c2nnn(CC(=O)Nc3ccccc3C)c2N)cc1OC | 16.3
Oc1ccc(/C=N/N(Cc2ccccc2)c2ccccc2)cc1 | 35.8
Cc1cc(Cl)ccc1NC(=S)N(CCCN1CCOCC1)Cc1cccs1 | -32.2
CC1CCCN(c2nc(-c3cccnc3)nc3scc(-c4ccccc4)c23)C1 (stereo not shown) | 11.6
C=CCN(C(=O)CSc1nc2c(sc3ccccc32)c(=O)n1CCN(CC)CC)c1ccccc1 | -77.4
Cc1ccc(NC(=O)C(c2ccccc2)N2CCN(CC(=O)NC3CC3)CC2)cc1 (stereo not shown) | -18.1
COc1ccc(C(C)NC(=S)NCc2ccc(F)cc2)cc1 (stereo not shown) | 0.1
Cc1ccc(OCCSc2nnc(-c3ccncc3)n2C)cc1 | -28.9
COc1ccccc1C1CCN(Cc2ccc(Cl)cc2Cl)CC1 | 11.1
CCc1ccc(OCC(=O)OCC(=O)c2c(N)n(C)c(=O)n(C)c2=O)cc1 | 10.2
CN(CC(=O)Nc1ccc(S(N)(=O)=O)cc1)C1CCCCC1 | -1.84

Structure (SMILES) | hERG current change (%, negative = inhibition) at 10uM [%]
Cc1cc(C)nc(N(C#N)Cc2ccccc2)n1 | -4.34
O=C(Cc1cccs1)Nc1nnc(COc2ccccc2)s1 | 3.05
CC1CCN(S(=O)(=O)c2ccc3ncn(CC(=O)N(C)C4CCCCC4)c(=O)c3c2)CC1 | -22.2
O=C(O)/C=C\C(=O)O.c1ccc2c(c1)CC1CNCc3cccc(c31)S2 (stereo not shown) | -49.5
CC(=O)Nc1ccc(S(=O)(=O)CCC(=O)O)cc1 | 17.5
O=C(COC(=O)c1ncc(Cl)c(Cl)c1Cl)NC1CCCCCC1 | 19
CCCOc1cc(C)c(S(=O)(=O)NC2CC(C)(C)NC(C)(C)C2)cc1C | -15
CC(OC(=O)c1ccccc1C(=O)N(C)c1ccccc1)C(=O)Nc1ccc(C(N)=O)cc1 (stereo not shown) | -4.36
CCN1CCN(c2ccc(S(=O)(=O)N3CCCCC3)cc2NC(=O)C(C)Oc2ccc(F)cc2)CC1 (stereo not shown) | -72.7
Cc1ccc(Cn2c(SCCN3CCCCC3)nc3c2c(=O)[nH]c(=O)n3C)cc1 | -74.1
O=C(c1ccco1)N1N=C(c2cccs2)CC1c1ccc(F)cc1 (stereo not shown) | -29
Clc1ncc(Cn2cccn2)s1 | 10.5
Nc1nc2ccccc2n1/N=C/c1ccc([N+](=O)[O-])s1 | -1.38
COCCN1CCN(Cc2nc(Cc3ccc(OC)c(OC)c3)no2)CC1 | 3.84
CCc1ccc(C(=O)Nc2cccc(-c3nn[nH]n3)c2)s1 | 16.9
Cc1cccc(C)c1NC(=S)N(CCCN1CCCCC1)Cc1ccco1 | -25.7
O=C(COc1ccccc1)N1CCCCCCC1 | 3.25
COc1ccc(C(=O)CCN2CCc3cc(OC)c(OC)cc3C2)cc1.Cl | -69.1
Cc1ccc(C(=O)N/N=C\c2ccc(-c3ccc(Cl)c(Cl)c3)o2)cn1 | -44.9
O=C(NC1CCN(Cc2ccccc2)CC1)c1ccccc1 | -33.3
Cc1cc(C(=O)Nc2c(F)c(F)c(F)c(F)c2F)n(-c2ccccc2)n1 | -59.1

Structure (SMILES) | hERG current change (%, negative = inhibition) at 10uM [%]
COc1ccc(/C=C/C(=O)OCC(=O)c2c(N)n(C)c(=O)n(C)c2=O)cc1 | 5.38
O=C(Cc1ccccc1)Nc1ccc(C(=O)NCc2ccccc2)cc1 | 11.2
Cc1ccccc1CC(=O)NCC1CCCCC1 | 1.34
Cn1cc(/C(Cc2ccccc2)=N\O)c2ccccc21 | 4.78
CCCC(=O)Nc1ccc2c(c1)nc(CCN1CCCCC1)n2C | -4.96
Cc1ccc(C(=O)N[C@@H](C)CN2C3=NC[C@H](Cc4ccccc4)N3C[C@H]2Cc2ccc(O)cc2)cc1Br | -82.5
CN(C)CCCOc1ccc(Cl)cc1Br.O=C(O)C(=O)O | -69.3
COc1ccc2oc(C(=O)OCC(=O)N3C(C)CCCC3C)c(C)c2c1 (stereo not shown) | -14.8
COc1ccc(OC)c(S(=O)(=O)N(C)CC(=O)N2CCOCC2)c1 | 11.3
Cc1cccc(C)c1-n1c(C)nn(CC#N)c1=O | 19.1
O=C(Nc1ccc(F)cc1)c1cccc(C(=O)Nc2ccc(F)cc2)c1 | -28.4
O=C(O)C(=O)O.c1ccc(Cc2ccc(OCCCNC3CCCC3)cc2)cc1 | -58.9
COc1ccc(N=C2C(=O)N3c4c(cccc42)C(C)=CC3(C)C)cc1 | 9
CN1CCc2c(sc3nc(SCC(=O)NCc4ccco4)n(-c4ccccc4)c(=O)c23)C1 | -10.6
Cc1c(C(=O)Nc2c(F)cccc2F)sc2ncn(CC(=O)N3CCCCC3)c(=O)c12 | 3.98
Cn1c(CCNC(=O)c2ccco2)nc2cc(NC(=O)c3ccco3)ccc21 | -14.4
CCOCC(=O)Nc1c(C(=O)N2CCN(c3ncccn3)CC2)oc2ccccc12 | -21.4
COc1ccc(NC(=O)CCN2CC(C)OC(C)C2)c(OC)c1.Cl (stereo not shown) | 13.2
O=C(CCN1C(=O)COc2ccccc21)NCCN1CCN(c2ccccc2F)CC1 | -33.5
